Key:
Assay in all cases: DAPPL (digital affinity profiling via proximity ligation, sequencing); 10 mM Tris-HCl pH 7.5, 50 mM NaCl, 1 mM DTT, 4% glycerol, room temperature, 30 min; GST-TFs on glutathione beads, 16-mer random dsDNA library, 0.1% formaldehyde crosslink after washing; high values mean tight binding
Settings in all cases: protein: recombinant; tags: N-terminal GST; dsDNA, one strand shown
FLI1 = molecular target: T1, FLI1 (Homo sapiens, UniProt Q01543 1-452)
T1 sequence: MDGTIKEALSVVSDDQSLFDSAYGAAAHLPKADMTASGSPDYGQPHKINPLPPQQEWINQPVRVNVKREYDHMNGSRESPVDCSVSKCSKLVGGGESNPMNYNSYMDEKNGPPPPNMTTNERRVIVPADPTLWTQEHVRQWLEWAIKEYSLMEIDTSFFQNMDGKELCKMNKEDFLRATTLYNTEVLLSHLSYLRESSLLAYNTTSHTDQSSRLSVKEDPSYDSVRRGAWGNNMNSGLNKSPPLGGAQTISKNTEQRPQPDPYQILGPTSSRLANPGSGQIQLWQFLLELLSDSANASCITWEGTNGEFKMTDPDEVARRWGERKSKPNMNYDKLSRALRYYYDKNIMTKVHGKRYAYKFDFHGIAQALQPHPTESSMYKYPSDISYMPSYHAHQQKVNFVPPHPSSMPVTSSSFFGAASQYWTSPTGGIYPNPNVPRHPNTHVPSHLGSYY
Method in brief: (§1)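 Human transcription factors carrying a GST fusion were produced in yeast, bound to glutathione beads, tagged with DNA barcodes and pooled together with a tag-only sample. Each pool was held with 200 nmole of a random double-stranded 16-mer DNA library in Tris/NaCl/DTT/glycerol buffer for 30 min at room temperature, then washed, crosslinked in 0.1% formaldehyde, proximity-ligated with BsaI/T4 ligase (1 h, 37 °C), PCR-amplified and sequenced on an Illumina NextSeq500. Binding signal is the read frequency of each hexamer for a given factor divided by its frequency in the tag-only sample.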

GABPA = molecular target: T2, GABPA (Homo sapiens, UniProt Q06546 1-454)
T2 sequence: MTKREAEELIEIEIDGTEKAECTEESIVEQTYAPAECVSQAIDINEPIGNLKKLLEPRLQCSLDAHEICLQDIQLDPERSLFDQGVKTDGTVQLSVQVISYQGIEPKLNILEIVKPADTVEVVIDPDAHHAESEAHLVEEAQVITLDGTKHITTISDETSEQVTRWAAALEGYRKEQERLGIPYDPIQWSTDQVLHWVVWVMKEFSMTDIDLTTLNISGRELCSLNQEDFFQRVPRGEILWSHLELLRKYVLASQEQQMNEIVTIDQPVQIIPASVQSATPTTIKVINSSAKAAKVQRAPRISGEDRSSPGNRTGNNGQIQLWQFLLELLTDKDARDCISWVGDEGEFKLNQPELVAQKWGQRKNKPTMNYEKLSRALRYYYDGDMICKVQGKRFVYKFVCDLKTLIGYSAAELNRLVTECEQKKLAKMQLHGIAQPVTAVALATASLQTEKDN
Method in brief: as §1

ELF1 = ELF1 (Homo sapiens, UniProt P32519 1-619)
ELF1, sequence (P32519 whole entry): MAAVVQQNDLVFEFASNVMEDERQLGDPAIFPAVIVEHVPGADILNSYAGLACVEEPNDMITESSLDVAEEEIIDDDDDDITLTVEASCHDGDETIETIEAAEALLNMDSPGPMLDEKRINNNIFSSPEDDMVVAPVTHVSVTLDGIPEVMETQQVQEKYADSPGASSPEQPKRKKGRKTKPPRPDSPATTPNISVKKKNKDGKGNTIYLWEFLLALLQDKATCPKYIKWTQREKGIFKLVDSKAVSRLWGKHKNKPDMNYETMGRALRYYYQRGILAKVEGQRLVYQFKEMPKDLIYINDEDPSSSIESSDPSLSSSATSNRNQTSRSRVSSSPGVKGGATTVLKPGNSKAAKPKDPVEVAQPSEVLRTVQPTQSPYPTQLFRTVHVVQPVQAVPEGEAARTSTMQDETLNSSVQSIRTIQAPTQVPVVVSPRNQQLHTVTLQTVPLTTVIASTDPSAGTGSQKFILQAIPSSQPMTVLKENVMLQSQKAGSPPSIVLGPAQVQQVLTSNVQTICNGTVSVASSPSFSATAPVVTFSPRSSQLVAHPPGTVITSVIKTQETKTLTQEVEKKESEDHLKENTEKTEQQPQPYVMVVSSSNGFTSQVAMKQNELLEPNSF
Method in brief: as §1

SPIB = SPIB (Homo sapiens, UniProt Q01892 1-262)
SPIB, sequence (Q01892 whole entry): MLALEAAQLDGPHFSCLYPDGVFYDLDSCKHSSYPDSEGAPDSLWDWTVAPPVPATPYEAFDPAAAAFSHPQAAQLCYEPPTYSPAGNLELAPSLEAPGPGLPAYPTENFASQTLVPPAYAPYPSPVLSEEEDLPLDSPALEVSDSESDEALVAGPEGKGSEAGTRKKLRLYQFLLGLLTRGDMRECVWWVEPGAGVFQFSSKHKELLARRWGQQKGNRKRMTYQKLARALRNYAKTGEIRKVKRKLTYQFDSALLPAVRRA
Method in brief: as §1

ELF4 = ELF4 (Homo sapiens, UniProt Q99607 1-663)
ELF4, sequence (Q99607 whole entry): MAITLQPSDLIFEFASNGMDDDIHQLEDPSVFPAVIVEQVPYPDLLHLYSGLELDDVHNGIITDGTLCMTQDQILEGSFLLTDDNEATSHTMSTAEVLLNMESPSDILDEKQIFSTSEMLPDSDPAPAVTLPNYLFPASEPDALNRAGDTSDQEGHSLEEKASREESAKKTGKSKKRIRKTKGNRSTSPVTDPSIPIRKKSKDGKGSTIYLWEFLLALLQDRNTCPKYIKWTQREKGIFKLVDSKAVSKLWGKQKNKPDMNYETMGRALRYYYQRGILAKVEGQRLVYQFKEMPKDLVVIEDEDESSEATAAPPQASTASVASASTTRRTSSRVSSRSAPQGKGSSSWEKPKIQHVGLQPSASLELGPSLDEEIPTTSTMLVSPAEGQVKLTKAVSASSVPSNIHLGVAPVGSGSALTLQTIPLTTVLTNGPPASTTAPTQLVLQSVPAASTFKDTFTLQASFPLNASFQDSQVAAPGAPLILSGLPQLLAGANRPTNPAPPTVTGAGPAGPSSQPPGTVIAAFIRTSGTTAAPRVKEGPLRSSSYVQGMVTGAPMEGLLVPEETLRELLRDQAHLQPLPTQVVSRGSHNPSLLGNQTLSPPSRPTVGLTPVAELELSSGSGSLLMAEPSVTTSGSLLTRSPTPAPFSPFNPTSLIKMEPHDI
Method in brief: as §1

ETV2 = molecular target: T3, ETV2 (Homo sapiens, UniProt O00321 1-342)
T3 sequence: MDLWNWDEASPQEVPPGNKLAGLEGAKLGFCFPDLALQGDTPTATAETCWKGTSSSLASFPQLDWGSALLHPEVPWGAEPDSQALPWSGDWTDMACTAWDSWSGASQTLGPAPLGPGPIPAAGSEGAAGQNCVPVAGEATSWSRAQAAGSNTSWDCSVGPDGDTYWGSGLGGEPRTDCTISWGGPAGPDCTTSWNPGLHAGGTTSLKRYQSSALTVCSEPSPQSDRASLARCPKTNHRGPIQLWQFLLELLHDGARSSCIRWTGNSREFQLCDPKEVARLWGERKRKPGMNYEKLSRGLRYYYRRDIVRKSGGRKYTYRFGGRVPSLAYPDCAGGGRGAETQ
Method in brief: as §1

ELF3 = molecular target: T4, ELF3 (Homo sapiens, UniProt P78545 1-371)
T4 sequence: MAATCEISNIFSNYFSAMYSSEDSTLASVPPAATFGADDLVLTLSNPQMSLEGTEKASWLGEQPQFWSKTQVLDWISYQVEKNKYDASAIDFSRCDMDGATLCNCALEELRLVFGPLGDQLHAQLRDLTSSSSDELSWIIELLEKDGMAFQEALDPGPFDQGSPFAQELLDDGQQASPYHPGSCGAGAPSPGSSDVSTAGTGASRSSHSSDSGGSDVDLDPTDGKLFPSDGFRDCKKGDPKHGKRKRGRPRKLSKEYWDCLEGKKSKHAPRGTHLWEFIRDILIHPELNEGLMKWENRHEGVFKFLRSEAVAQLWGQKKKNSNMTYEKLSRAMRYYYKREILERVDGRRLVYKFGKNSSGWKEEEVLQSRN
Method in brief: as §1

ETV1 = ETV1 (Homo sapiens, UniProt P50549 1-477)
ETV1, sequence (P50549 whole entry): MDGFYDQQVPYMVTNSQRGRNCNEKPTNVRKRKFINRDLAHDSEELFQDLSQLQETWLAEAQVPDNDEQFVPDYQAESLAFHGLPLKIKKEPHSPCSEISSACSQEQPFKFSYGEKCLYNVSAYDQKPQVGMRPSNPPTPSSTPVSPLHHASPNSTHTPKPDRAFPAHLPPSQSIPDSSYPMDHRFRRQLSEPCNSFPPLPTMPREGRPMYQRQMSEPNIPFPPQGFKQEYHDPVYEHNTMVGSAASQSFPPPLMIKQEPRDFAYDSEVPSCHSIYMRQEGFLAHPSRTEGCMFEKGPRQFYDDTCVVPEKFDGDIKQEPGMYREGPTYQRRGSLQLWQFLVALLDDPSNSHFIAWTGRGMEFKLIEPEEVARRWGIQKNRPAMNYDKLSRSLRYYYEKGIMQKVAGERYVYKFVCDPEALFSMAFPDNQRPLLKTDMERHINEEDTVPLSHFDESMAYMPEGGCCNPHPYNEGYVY
Method in brief: as §1

ERF = molecular target: T5, ERF (Homo sapiens, UniProt P50548 1-548)
T5 sequence: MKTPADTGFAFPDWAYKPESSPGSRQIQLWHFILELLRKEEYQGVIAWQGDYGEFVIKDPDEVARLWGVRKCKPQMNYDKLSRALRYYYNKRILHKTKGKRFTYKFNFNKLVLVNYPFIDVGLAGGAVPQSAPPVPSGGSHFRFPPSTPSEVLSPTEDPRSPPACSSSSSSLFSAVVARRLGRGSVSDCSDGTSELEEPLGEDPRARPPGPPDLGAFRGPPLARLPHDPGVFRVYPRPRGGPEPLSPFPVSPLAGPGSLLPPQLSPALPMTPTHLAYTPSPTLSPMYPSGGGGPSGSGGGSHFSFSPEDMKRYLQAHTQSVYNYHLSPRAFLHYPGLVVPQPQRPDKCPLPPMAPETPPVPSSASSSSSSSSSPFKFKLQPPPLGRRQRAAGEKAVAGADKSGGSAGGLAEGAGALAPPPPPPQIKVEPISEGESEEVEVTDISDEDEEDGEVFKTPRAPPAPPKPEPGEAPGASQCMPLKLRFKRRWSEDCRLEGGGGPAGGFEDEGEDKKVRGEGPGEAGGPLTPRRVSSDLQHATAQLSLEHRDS
Method in brief: as §1

ETV3L = molecular target: T6, ETV3L (Homo sapiens, UniProt Q6ZN32 1-361)
T6 sequence: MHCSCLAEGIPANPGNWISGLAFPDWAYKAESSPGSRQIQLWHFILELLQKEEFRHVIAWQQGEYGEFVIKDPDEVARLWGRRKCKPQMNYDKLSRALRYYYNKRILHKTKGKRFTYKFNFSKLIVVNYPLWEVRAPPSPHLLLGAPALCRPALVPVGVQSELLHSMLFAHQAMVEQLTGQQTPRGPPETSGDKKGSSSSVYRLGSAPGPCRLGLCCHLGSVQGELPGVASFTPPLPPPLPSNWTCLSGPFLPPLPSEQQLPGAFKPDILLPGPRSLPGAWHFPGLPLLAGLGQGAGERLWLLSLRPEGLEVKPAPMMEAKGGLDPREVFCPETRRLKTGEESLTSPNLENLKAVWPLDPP
Method in brief: as §1

SPDEF = molecular target: T7, SPDEF (Homo sapiens, UniProt O95238 1-335)
T7 sequence: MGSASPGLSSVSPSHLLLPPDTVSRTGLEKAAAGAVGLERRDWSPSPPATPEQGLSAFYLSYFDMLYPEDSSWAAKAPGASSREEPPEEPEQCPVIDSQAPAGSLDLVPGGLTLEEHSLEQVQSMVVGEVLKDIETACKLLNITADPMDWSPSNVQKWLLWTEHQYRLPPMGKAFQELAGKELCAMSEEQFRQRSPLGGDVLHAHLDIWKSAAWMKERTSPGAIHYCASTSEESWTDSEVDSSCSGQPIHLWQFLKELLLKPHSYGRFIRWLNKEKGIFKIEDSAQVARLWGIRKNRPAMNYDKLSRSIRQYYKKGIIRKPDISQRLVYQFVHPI
Method in brief: as §1

ETV7 = molecular target: T8, ETV7 (Homo sapiens, UniProt Q9Y603 1-341)
T8 sequence: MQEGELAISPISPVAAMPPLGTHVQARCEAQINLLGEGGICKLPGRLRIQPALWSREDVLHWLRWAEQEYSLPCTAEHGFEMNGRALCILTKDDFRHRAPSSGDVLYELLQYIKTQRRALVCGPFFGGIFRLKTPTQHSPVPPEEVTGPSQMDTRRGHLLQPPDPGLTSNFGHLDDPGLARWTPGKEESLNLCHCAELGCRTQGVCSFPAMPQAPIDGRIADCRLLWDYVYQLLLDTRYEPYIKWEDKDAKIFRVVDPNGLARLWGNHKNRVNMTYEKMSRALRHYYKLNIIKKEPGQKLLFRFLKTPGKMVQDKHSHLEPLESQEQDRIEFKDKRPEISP
Method in brief: as §1

ETV6 = ETV6 (Homo sapiens, UniProt P41212 1-452)
ETV6, sequence (P41212 whole entry): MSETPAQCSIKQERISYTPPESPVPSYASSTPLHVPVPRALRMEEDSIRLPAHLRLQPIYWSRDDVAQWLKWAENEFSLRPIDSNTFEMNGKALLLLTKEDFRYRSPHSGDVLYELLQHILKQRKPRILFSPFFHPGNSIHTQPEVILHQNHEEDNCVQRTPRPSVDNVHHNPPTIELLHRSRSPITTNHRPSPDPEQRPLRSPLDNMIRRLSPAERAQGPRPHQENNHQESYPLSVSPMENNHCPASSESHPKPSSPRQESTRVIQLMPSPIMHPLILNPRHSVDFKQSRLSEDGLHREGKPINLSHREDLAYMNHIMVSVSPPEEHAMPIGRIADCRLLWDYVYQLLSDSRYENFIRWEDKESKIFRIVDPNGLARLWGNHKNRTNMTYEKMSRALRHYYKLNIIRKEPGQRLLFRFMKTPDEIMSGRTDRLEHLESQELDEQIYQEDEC
Method in brief: as §1

CGTACG
binding signal (FLI1): 1 fold enrichment (6-mer frequency, TF over GST control)
binding signal (GABPA): 1.03 fold enrichment (6-mer frequency, TF over GST control)
binding signal (ELF1): 1.07 fold enrichment (6-mer frequency, TF over GST control)
binding signal (SPIB): 1.01 fold enrichment (6-mer frequency, TF over GST control)
binding signal (ELF4): 1.07 fold enrichment (6-mer frequency, TF over GST control)
binding signal (ETV2): 1.19 fold enrichment (6-mer frequency, TF over GST control)
binding signal (ELF3): 1.01 fold enrichment (6-mer frequency, TF over GST control)
binding signal (ETV1): 1.1 fold enrichment (6-mer frequency, TF over GST control)
binding signal (ERF): 1.04 fold enrichment (6-mer frequency, TF over GST control)
binding signal (ETV3L): 1.08 fold enrichment (6-mer frequency, TF over GST control)
binding signal (SPDEF): 1.02 fold enrichment (6-mer frequency, TF over GST control)
binding signal (ETV7): 1.06 fold enrichment (6-mer frequency, TF over GST control)
binding signal (ETV6): 1.06 fold enrichment (6-mer frequency, TF over GST control)
